# PubChem BioAssay (Tox21)
# Where “and” joins values, the source holds several entries; their conditions need not be identical. Equal entries are not always repeated. Inconclusive results are not listed. Entries that show only a call come without a potency. Calls of active or inactive are those of the source. The call rests on the fitted dose curve; in most records, active means well fitted cell-killing curve with a large enough effect in the repeat runs; inconclusive means weak or mixed curves, or effect the other way; inactive means no such curve, though single readings can be large or run the other way.
# Assay: qHTS assay to identify small molecule agonists of the estrogen receptor alpha (ER-alpha) signaling pathway in the presence of an antagonist - cell viability counter screen (AID 1259386);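 further: cells exposed to compounds for 22 h at 37 °C before the viability read; nearly all actives have a fitted effect of over 30% in size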
# Details: VM7Luc4E2 viability, CellTiter-Fluor fluorescence, 22 h; series mostly up to 92.4 µM
# Excerpt: National Center for Advancing Translational Sciences [NCATS]
# NIH Chemical Genomics Center [NCGC]
# U.S. Environmental Protection Agency [EPA]
# National Institutes of Environmental Health Sciences [NIEHS]
# National Toxicology Program [NTP]
# U.S. Food and Drug Administration [FDA]
# Estrogen receptor (ER), a member of nuclear hormone receptor plays an important role in development, metabolic homeostasis and reproduction. Two subtypes of ER, ER-alpha and ER-beta, have similar expression patterns with some uniqueness in both types. Endocrine disrupting chemicals (EDCs) and their interactions with steroid hormone receptors like ER causes disruption of normal endocrine function. Therefore, it is important to understand the effect of environmental chemicals in ER signaling pathway. For identifying ER agonists, VM7Luc4E2 cell line has been used in the current assay.
# VM7Luc4E2 cell line (provided by Denison MS, University of California) endogenously expresses full-length ER-alpha and is stably transfected with a plasmid containing four estrogen responsive elements (ERE) upstream of a luciferase reporter gene. This current screening for measuring luciferase reporter gene activity using VM7Luc4E2 cells against Tox21 10K library collection is a confirmation study on agonist mode screening in presence of ER-antagonist (ICI-182,780) at 10.0nM final concentration. The cytotoxicity of the compounds was tested in parallel by measuring the cell viability using CellTiter-Fluor assay system (Promega, Madison, WI) in the same wells.
# Tox21 Assay Protocol Summary:
# VM7Luc4E2 cells were cultured in phenol red free assay medium containing 10% charcoal stripped FBS for 5 days prior to the assay. The cells were dispensed at 4,000 cells in 4uL of assay medium per well into white wall/solid-bottom 1536-well plates (Corning Life Sciences, Corning, NY) using a Multidrop Combi (Thermo Fisher Scientific Inc., Waltham, MA) dispenser. After the assay plates were incubated at 37C and 5% CO2 for 24hr, 1uL of 10.0nM (final concentration) ICI-182,780 or assay buffer was added using two separate tips of Flying Reagent Dispenser (FRD, Aurora Discovery, San Diego, CA). Then 23nL of compounds dissolved in DMSO at 15 concentrations and positive controls or DMSO only was transferred to the assay plates by a Pintool station (Wako, San Diego, CA). The assay plates were incubated at 37C and 5% CO2 for 22hr. After 21hr incubation at 37C, 1uL/well CellTiter-Fluor reagent (Promega Corporation, Madison, WI) was added to each well using FRD and after 1hr incubation at 37C and 5% CO2, the fluorescence signal was measured on ViewLux plate reader (PerkinElmer, Shelton, CT).
# Potency means the concentration at half of the fitted maximal effect.
row,Compound,Potency
1,CNC(=O)Oc1cccc2c1OC(C)(C)C2,inactive
2,CCOP(=S)(OCC)SCSC(C)(C)C,inactive
3,COP(=S)(OC)Oc1ccc(Sc2ccc(OP(=S)(OC)OC)cc2)cc1,inactive
4,OC(c1ccc(Cl)cc1)(c1cncnc1)c1ccccc1Cl (stereo not given),inactive
5,CN(C)c1ccccc1,inactive
6,O=C1C(Cl)=C(Cl)C(=O)c2ccccc21,43.4 µM (active) and 61.1 µM (active)
7,CCCCCCCC[N+](C)(CCCCCCCC)CCCCCCCC,21.6 µM (active) and 6.87 µM (active) and 30.6 µM (active)
8,CCCCC(C#N)(Cn1cncn1)c1ccc(Cl)cc1 (stereo not given),inactive
9,CNC(=O)CSP(=S)(OC)OC,inactive
10,COP(=S)(OC)SCn1nnc2ccccc2c1=O,inactive
11,C=C(C)C#N,inactive
12,c1ccc2c(c1)Nc1ccccc1S2,inactive
13,O=C1CCCO1,inactive
14,Clc1cccc(C(Cl)(Cl)Cl)n1,inactive
15,CCCCCCCCCC(CC)c1ccc(S(=O)(=O)O)cc1 (stereo not given),inactive
16,Brc1ccc(Br)cc1,inactive
17,CC(C)COC(=O)c1ccccc1C(=O)OCC(C)C,inactive
18,Nc1ccc2ccccc2c1,inactive
19,CCCCCCCCCc1ccc(O)cc1,inactive
20,OCCOCCO,inactive

row,Compound,Potency
1,CN(C)P(=O)(N(C)C)N(C)C,inactive
2,CCC/C=N/O,inactive
3,O=[N+]([O-])c1ccc(Nc2ccccc2)cc1,27.5 µM (active) and 27.3 µM (active)
4,CCC(=O)Nc1ccc(Cl)c(Cl)c1,inactive
5,O=S(=O)(O)C(F)(F)C(F)(F)C(F)(F)C(F)(F)C(F)(F)C(F)(F)C(F)(F)C(F)(F)F,inactive
6,CC(C)=CC1C(C(=O)OCc2cccc(Oc3ccccc3)c2)C1(C)C (stereo not given),inactive
7,N#CCCCCC#N,inactive
8,CCNc1nc(Cl)nc(NC(C)(C)C#N)n1,inactive
9,[CH3][Sn]([Cl])([Cl])[Cl],inactive
10,CC1(C)Cc2cccc(O)c2O1,inactive
11,ClC(Cl)=C(Cl)C(Cl)=C(Cl)Cl,inactive
12,Clc1ccccc1-c1nnc(-c2ccccc2Cl)nn1,inactive
13,CC(C)(c1ccccc1)c1ccc(O)cc1,inactive
14,N#Cc1nn(-c2c(Cl)cc(C(F)(F)F)cc2Cl)c(N)c1S(=O)C(F)(F)F (stereo not given),21.8 µM (active) and 29.8 µM (active)
15,CCC[CH2][Sn]([Cl])([Cl])[CH2]CCC,1.96 µM (active) and 2.17 µM (active)
16,COc1ccc(O)c(C(C)(C)C)c1,inactive
17,CC(C)(c1ccc(OCC2CO2)cc1)c1ccc(OCC2CO2)cc1 (stereo not given),inactive
18,ClCc1ccccn1,inactive
19,ClCC(Cl)CCl,inactive
20,C[C@]12CCC(=O)C=C1CC[C@@H]1[C@@H]2CC[C@@]2(C)[C@H]1CC[C@]2(C)O,inactive
